PubChem BioAssay (NCATS)
Inconclusive results are not listed. Activity calls are given as the source filed them. Unless noted, calls follow the shape of the dose curve; as a rule, active = well fitted curve in the direction sought with a large enough effect; inconclusive = small, poorly fitted or top-dose-only effect, or another doubt; inactive = no such curve, though single readings can be large; an effect the other way counts as inactive or inconclusive.

What was measured:
[1] = target: Lysosomal acid glucosylceramidase (Homo sapiens) (UniProt P04062); test: Glucocerebrosidase-p2 (AID 348; in the data active = potency below about 10 µM; also: potency is read from the fitted curve at half-maximal effect); details: purified GBA, blue fluorogenic substrate, 40 min
Outline: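 Normal human glucocerebrosidase (0.2 nM) with blue fluorogenic substrate (80 uM final) in citrate/phosphate pH 5.9 with 10mM sodium taurocholate, 0.01% tween-20; 40 min RT, NaOH/glycine stop; fluorescence Ex 365/Em 440; AC50 from a titration from 0.6 nM upwards.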

[2] = AP1 Signaling Pathway (AID 357; active = well fitted curve in either direction with a large enough effect, not every such curve was filed as active;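 also: ME-180 reporter cells stimulated with EGF at its EC50 level; % is scaled to controls: 0 for no effect and ±100 for the full control effect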); details: ME-180 AP-1-bla reporter, EGF-induced, beta-lactamase ratio, 5 h; at 7.69 µM (top of the series) unless noted
Outline: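 Cells are seeded overnight, exposed to compound titrations and an EC50 level of EGF for 5 hours at 37 °C, then loaded with CCF4 dye for 2.5 hours. Beta-lactamase activity under the AP-1 element is read as a blue/green ratio.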

[3] = target: Cytochrome P450 1A2 (Homo sapiens) (UniProt P05177); test: p450-cyp1a2 (AID 410; calls by dose curve; also: potency is read from the fitted curve at half-maximal effect); details: recombinant CYP1A2, luciferin-ME demethylation, luminescence; series mostly up to 57 µM
Outline: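 Read-out is luminescence from luciferin produced by CYP1A2 demethylation of Luciferin-ME (100uM, at Km). Detection reagent stopped the 60 min NADPH-dependent reaction; signals were normalized to 57 uM furafylline.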

[4] = NFAT Signaling Pathway (AID 444; active = well fitted curve in either direction with a large enough effect, not every such curve was filed as active;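 also: carbachol stimulus at about its EC50 of 1 µM final; % is scaled to controls: 0 for no effect and ±100 for the full control effect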); details: Jurkat NFAT-bla M1, carbachol, beta-lactamase ratio, 5 h; at 7.69 µM (top of the series) unless noted
Outline: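 Read-out: CCF4 FRET ratio (460 nm/530 nm) after 1 h RT dye loading, used for %activity and AC50 from titration series. Cells: Jurkat NFAT-β-lactamase/M1 line, treated with compound plus 1 uM carbachol for 5 h, 37 °C.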

[5] = Stat Signaling Pathway (AID 446; active = well fitted curve in either direction with a large enough effect, not every such curve was filed as active;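 also: ME-180 cervical cancer cells given 40 pM IL-6 alongside compound; SIE-controlled beta-lactamase reporter measured as 460/530 nm FRET emission ratio; % is scaled to controls: 0 for no effect and ±100 for the full control effect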); details: ME-180 (cervical carcinoma) SIE beta-lactamase reporter, IL-6 stimulated, 5 h; at 7.69 µM (top of the series) unless noted
Outline: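 Compound effects on IL-6-induced STAT reporter activity were measured in ME-180 cells. After overnight culture, cells were co-treated with 40 pM IL-6 for 5 hrs before beta-lactamase substrate loading at room temperature.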

[6] = target: Glucocorticoid receptor (Homo sapiens) (UniProt P04150); test: GR-GFP Redistribution (AID 450;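 active = compounds whose dose series gives a full or clear partial fitted curve of increased nuclear translocation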; also: potency is read from the fitted curve at half-maximal effect); details: U2OS GR-GFP nuclear translocation, laser cytometry, 2 h
[7] = target: Glucocorticoid receptor (Homo sapiens) (UniProt P04150); test: GR-EFC Redistribution (AID 451; calls by dose curve; also: potency is read from the fitted curve at half-maximal effect); details: CHO-K1 GR-EFC translocation, beta-gal luminescence, 2 h
Outline: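 Translocation of GR-ED fusion to nuclear EA restores b-gal, read by luminescence after 1 h room-temperature detection. Engineered CHO-K1 biosensor cells, 1,000/well, exposed 2 h at 37 C to titrations up to 46 uM final.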

[8] = target: Mitogen-activated protein kinase 10 (Mus musculus) (UniProt Q61831); test: JNK3 AlphaScreen Assay (AID 530; active = well fitted curve in either direction with a large enough effect, not every such curve was filed as active;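 also: kinase came from lysate of stimulated human HepG2 cells; signal reports phosphorylation of biotinylated GST-cJun 1-79 at Ser73 with 10 µM ATP; % is scaled to controls: 0 for no effect and ±100 for the full control effect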); details: JNK3 lysate, c-Jun phosphorylation; series mostly up to 57.1 µM
Outline: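 Kinase buffer: 20 mM Tris-HCl pH 7.6, 10 mM MgCl2, 1 mM DTT, 0.1 mM Na3VO4, 0.01% Tween-20; ATP 10 uM. Substrate biotin-GST-cJun(1-79), enzyme from activated HepG2 lysates. Detection by Ser73 phospho-antibody AlphaScreen.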

[9] = target: Cytochrome P450 3A4 (Homo sapiens) (UniProt P08684); test: qHTS Assay for Inhibitors and Substrates of Cytochrome P450 3A4 (AID 884); details: recombinant CYP3A4, Luciferin-PPXE luminescence; series mostly up to 57.1 µM; also: potency is read from the fitted curve at half-maximal effect; nearly all actives have a fitted effect of over 50% in size
Outline: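 Luminescent readout of luciferin produced by CYP3A4 (20 nM) dealkylation of Luciferin-PPXE, 25 uM (its KM). NADPH-driven reaction ran 60 min at RT after 10 min compound preincubation; data scaled to 57 uM ketoconazole as 100% inhibition.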

[10] = target: Cytochrome P450 3A4 (Homo sapiens) (UniProt P08684); test: qHTS Assay for Activators of Cytochrome P450 3A4 (AID 885); details: recombinant CYP3A4, Luciferin-PPXE luminescence, 60 min; series mostly up to 57.1 µM; also: nearly all actives have a fitted effect of over 65% in size
Outline: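 CYP3A4 activity: Luciferin-PPXE O-dealkylation, 25uM substrate, 200mM KPO4, RT throughout. Read-out is luciferase luminescence; higher values reflect activation.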

[11] = target: Cytochrome P450 2D6 (Homo sapiens) (UniProt P10635); test: qHTS Assay for Inhibitors and Substrates of Cytochrome P450 2D6 (AID 891); details: recombinant CYP2D6, luciferin-ME EGE luminescence; series mostly up to 57.1 µM; also: potency is read from the fitted curve at half-maximal effect; nearly all actives have a fitted effect of over 60% in size
Outline: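 Luminescent read-out of luciferin formed by 5 nM human CYP2D6 demethylating 30 uM Luciferin-ME EGE (Km level) over 60 min at room temperature after NADPH regeneration addition. Data normalized to full inhibition by 1.43 uM quinidine.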

[12] = target: Dual specificity protein kinase CLK4 (Homo sapiens) (UniProt Q9HAZ1); test: qHTS Assay for Inhibitors of CDC-like Kinase 4 (Kinase-Glo Assay) (AID 1770); details: recombinant Clk4, Kinase-Glo ATP depletion luminescence; series mostly up to 66.7 µM; also: nearly all actives have a fitted effect of over 65% in size; also: potency is read from the fitted curve at half-maximal effect
Outline: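 Inhibition was judged from remaining ATP, measured by Ultra-Glo luciferase bioluminescence after Clk4 (25 nM) had acted on RS peptide at 1 uM ATP for 4.5 hours, room temperature.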

[13] = target: Dual specificity protein kinase CLK4 (Homo sapiens) (UniProt Q9HAZ1); test: qHTS Assay for Inhibitors of CDC-like Kinase 4 (ADP-Glo Assay) (AID 1771); details: recombinant CLK4, ADP-Glo luminescence; series mostly up to 80 µM; also: nearly all actives have a fitted effect of over 70% in size; also: potency is read from the fitted curve at half-maximal effect
Outline: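 In this ADP-Glo format, 1 uM ATP and 100 uM RS peptide served as substrates for 25 nM Clk4 in Mg2+/EGTA/DTT/Triton buffer; reactions ran 1 hr at room temperature before luminescent ADP quantification.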

[14] = target: Dual specificity protein kinase CLK4 (Homo sapiens) (UniProt Q9HAZ1); test: qHTS Assay for Inhibitors of CDC-like Kinase 4 (ADP-FP Assay) (AID 1795); details: Transcreener ADP fluorescence polarization; series mostly up to 50 µM; also: nearly all actives have a fitted effect of over 60% in size; also: potency is read from the fitted curve at half-maximal effect
Outline: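 Inhibition of ADP formation by 6.25 nM Clk4 is measured using 1 uM ATP and 100 uM RS repeat peptide over one hour. Produced ADP displaces a fluorescent tracer from antibody, lowering polarization.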

[15] = Primary qHTS for small molecule stabilizers of the endoplasmic reticulum resident proteome: Secreted ER Calcium Modulated Protein (SERCaMP) assay (AID 1508630); details: SH-SY5Y GLuc-SERCaMP (Gaussia luciferase released on ER calcium loss) secretion, thapsigargin, luminescence; series mostly up to 38.4 µM; also: % is scaled to controls: 0 for no effect and ±100 for the full control effect
Outline: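 The SH-SY5Y reporter protocol was run at 3 concentrations up to 38.3 uM (primary) or 11 concentrations (follow-up): 16 h compound, 100 nM thapsigargin for 4 h, then extracellular luciferase luminescence.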

[16] = target: 3',5'-cyclic-AMP phosphodiesterase 4B (Homo sapiens) (UniProt Q07343); test: qHTS Assay for Inhibitors of PDE-IV (AID 607; active = well fitted activation curve with a large enough effect in the main read-out, with a control signal flat, not every such curve was filed as active; also: % of control where 0% means no effect); details: HEK293 ACTOne CNG channel cells, membrane potential fluorescence; series mostly up to 22.9 µM
Outline: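 ACTOne HEK293 cells carry a modified cAMP-gated CNG channel and express endogenous PDE4; plated 1000 cells/well, compounds up to 22.9 uM final. Membrane-potential dye fluorescence (ex 535/em 590) was read; parental cells received 10 uM forskolin + 100 uM RO 20-1724.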

[17] = target: Cytochrome P450 2C19 (Homo sapiens) (UniProt P33261); test: qHTS Assay for Inhibitors and Substrates of Cytochrome P450 2C19 (AID 899); details: recombinant CYP2C19, luciferin-H EGE luminescence; series mostly up to 57.1 µM; also: potency is read from the fitted curve at half-maximal effect; nearly all actives have a fitted effect of over 60% in size
Outline: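 Luminescence readout of luciferin formed from 10uM Luciferin-H EGE (KM level) by 5 nM CYP2C19 in 50mM KPO4. 60 min NADPH-driven reaction at 37C after 10 min compound preincubation; data scaled to 57uM ketoconazole inhibition.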

[18] = target: Ubiquitin carboxyl-terminal hydrolase 1 (Homo sapiens) (UniProt O94782); test: Inhibitors of USP1/UAF1: Pilot qHTS (AID 504865); details: purified USP1/UAF1, Ub-rhodamine cleavage fluorescence; series mostly up to 54.9 µM;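 also: rhodamine fluorescence freed from ubiquitin-rhodamine substrate followed over time; top concentration of the series differs between compounds; % is scaled to controls: 0 for no effect and ±100 for the full control effect; nearly all actives have a fitted effect of over 35% in size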
Outline: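 Kinetic fluorescence assay: 1nM USP1/UAF1, 15 min compound preincubation, then 150nM Ub-Rho; 480/540 nm.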

Sequence of Cytochrome P450 3A4 (Homo sapiens) (P08684 whole entry, looked up): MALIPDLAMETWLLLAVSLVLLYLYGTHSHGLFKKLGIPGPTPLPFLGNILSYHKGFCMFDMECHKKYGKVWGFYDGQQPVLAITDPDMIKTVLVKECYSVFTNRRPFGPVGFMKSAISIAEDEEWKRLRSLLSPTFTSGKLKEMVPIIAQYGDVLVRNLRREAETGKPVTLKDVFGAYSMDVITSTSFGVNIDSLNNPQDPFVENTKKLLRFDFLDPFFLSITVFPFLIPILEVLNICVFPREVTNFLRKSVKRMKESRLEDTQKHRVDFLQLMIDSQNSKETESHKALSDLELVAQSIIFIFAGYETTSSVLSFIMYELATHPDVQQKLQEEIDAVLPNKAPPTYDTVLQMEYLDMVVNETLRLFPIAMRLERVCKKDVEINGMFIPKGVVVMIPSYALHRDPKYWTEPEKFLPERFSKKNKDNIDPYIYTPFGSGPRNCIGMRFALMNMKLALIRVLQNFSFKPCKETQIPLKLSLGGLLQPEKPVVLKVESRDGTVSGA
Sequence of Cytochrome P450 1A2 (Homo sapiens) (P05177 whole entry, looked up): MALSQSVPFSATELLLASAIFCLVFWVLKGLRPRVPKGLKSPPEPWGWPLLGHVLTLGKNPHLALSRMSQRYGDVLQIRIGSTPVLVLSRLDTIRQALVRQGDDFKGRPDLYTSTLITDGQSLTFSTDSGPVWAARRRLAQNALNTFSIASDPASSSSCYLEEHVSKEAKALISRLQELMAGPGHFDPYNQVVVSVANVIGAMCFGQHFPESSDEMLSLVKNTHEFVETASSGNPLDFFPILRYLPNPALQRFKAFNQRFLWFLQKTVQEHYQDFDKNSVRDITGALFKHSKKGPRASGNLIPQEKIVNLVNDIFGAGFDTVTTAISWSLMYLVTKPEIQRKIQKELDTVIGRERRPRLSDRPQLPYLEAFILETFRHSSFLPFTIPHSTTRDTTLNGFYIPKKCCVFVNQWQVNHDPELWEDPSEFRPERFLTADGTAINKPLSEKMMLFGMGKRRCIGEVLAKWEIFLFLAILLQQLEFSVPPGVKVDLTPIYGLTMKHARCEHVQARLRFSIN
Sequence of Ubiquitin carboxyl-terminal hydrolase 1 (Homo sapiens) (O94782 whole entry, looked up): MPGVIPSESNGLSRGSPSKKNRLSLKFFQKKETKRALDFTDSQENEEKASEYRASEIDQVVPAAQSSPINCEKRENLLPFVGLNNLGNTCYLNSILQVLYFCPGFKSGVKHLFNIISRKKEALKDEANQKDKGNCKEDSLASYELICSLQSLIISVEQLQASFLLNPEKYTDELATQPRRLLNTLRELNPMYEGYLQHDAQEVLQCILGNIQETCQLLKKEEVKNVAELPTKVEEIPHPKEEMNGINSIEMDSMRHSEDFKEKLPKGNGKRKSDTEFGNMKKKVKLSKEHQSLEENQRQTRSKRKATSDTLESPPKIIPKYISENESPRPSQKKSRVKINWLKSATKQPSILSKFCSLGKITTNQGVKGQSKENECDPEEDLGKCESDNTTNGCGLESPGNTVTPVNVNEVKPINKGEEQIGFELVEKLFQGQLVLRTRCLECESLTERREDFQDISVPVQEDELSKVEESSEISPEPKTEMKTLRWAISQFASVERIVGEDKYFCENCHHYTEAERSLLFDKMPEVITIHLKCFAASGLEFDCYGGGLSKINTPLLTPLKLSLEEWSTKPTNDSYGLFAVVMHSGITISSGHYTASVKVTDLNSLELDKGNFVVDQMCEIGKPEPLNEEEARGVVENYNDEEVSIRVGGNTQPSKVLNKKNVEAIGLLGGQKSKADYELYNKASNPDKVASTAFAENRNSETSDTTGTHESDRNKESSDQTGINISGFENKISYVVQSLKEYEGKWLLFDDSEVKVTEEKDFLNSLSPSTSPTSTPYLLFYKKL
Sequence of Glucocorticoid receptor (Homo sapiens) (P04150 whole entry, looked up, the tested form may be a part): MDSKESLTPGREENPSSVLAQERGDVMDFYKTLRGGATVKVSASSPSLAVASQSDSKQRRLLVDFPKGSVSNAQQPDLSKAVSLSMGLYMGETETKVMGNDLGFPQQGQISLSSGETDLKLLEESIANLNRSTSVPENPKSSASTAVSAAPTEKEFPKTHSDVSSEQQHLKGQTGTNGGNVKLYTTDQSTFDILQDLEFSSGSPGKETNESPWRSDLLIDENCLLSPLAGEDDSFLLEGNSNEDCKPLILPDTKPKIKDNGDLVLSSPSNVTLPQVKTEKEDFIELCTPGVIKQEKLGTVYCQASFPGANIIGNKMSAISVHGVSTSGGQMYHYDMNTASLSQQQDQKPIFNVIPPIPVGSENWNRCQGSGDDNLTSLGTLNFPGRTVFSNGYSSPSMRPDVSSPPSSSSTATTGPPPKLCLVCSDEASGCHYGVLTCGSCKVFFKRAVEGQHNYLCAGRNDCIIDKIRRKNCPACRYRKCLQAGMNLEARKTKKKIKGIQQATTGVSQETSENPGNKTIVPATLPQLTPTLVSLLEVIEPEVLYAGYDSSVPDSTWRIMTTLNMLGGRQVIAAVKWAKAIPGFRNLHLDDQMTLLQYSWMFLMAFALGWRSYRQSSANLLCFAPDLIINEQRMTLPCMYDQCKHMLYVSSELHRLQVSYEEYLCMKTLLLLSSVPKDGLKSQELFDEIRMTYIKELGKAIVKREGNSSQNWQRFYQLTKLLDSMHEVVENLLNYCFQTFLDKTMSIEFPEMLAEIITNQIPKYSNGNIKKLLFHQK
Sequence of Lysosomal acid glucosylceramidase (Homo sapiens) (P04062 whole entry, looked up): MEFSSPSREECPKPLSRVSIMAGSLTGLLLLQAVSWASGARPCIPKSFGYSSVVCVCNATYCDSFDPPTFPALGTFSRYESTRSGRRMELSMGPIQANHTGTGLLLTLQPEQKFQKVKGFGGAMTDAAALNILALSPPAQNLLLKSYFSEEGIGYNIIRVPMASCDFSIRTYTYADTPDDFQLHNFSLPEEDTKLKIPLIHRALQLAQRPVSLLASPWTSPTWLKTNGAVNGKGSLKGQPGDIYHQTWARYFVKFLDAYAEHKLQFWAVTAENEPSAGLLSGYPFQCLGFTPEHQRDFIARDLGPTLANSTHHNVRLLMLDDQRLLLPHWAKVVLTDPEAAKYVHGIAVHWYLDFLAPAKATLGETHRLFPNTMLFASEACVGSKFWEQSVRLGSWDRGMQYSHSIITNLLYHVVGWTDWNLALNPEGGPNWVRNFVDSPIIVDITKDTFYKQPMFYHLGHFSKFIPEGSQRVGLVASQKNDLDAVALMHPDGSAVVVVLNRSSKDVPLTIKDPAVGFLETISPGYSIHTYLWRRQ
Sequence of Dual specificity protein kinase CLK4 (Homo sapiens) (Q9HAZ1 whole entry, looked up): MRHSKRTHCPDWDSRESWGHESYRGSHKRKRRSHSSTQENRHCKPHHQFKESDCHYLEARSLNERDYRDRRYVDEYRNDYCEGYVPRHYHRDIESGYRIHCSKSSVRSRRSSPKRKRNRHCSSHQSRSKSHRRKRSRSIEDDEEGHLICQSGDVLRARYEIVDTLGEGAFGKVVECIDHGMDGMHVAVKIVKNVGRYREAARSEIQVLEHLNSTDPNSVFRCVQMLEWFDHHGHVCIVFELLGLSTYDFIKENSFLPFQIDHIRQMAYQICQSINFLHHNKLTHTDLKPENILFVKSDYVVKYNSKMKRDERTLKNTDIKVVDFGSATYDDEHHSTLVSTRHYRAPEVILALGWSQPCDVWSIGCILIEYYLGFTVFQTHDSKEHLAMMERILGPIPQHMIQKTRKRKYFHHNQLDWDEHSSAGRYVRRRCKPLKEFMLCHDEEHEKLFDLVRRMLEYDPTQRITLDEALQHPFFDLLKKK
Sequence of 3',5'-cyclic-AMP phosphodiesterase 4B (Homo sapiens) (Q07343 whole entry, looked up): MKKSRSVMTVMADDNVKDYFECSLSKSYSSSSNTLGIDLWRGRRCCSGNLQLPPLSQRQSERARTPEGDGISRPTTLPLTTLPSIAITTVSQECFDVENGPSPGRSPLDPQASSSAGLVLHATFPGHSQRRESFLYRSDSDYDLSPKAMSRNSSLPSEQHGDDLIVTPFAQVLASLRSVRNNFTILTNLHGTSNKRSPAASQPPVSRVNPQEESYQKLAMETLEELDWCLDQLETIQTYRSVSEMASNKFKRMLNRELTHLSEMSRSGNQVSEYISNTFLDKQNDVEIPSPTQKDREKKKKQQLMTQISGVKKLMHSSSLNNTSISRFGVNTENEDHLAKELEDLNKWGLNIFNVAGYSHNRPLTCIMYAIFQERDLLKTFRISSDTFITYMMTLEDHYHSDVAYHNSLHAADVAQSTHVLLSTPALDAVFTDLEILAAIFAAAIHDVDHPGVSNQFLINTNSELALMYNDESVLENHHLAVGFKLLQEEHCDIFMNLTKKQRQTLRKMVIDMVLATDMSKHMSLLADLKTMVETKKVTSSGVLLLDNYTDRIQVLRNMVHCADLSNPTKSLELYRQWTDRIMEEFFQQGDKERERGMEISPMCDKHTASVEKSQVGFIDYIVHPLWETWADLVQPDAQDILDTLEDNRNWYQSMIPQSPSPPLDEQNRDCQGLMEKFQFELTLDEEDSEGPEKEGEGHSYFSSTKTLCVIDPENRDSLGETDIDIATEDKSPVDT
Sequence of Cytochrome P450 2C19 (Homo sapiens) (P33261 whole entry, looked up): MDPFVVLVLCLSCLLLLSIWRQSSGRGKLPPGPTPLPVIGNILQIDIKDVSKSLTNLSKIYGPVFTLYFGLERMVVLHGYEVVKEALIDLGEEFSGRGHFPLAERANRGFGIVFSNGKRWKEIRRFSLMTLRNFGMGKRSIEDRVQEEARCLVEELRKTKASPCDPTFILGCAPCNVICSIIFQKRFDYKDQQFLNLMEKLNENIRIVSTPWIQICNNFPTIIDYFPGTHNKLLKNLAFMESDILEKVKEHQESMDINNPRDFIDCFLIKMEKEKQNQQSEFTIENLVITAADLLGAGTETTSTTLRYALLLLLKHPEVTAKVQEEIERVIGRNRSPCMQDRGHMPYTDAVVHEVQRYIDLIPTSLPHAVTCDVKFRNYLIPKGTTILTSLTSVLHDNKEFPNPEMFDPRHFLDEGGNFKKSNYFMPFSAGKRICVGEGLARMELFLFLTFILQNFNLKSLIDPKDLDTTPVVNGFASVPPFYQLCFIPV

COc1ccc(CNc2ccnc(-c3ccccc3OC)n2)c(OC)c1
inactive: Potency [1] > 11.4 µM | activity change, negative = inhibition [2] 3.33% | activity change, negative = inhibition [4] -9.22% | activity, negative = inhibition [5] 1.07% | Potency [6] > 46 µM | Potency [7] > 46 µM | Potency [8] | Potency [10] | Potency [12] | Potency [13] | Potency [14] | outcome [15]
active: Potency [3] 5.01 µM | Potency [9] 6.31 µM | Potency [11] 3.98 µM

Cn1c(=O)c(-c2ccc(F)c(F)c2)nc2cncnc21
active: Potency [3] 0.158 µM
inactive: Potency [1] > 11.4 µM | activity change, negative = inhibition [2] 10% | activity change, negative = inhibition [4] -5.02% | activity, negative = inhibition [5] -7.37% | Potency [6] > 9.22 µM | Potency [7] > 46 µM | Potency [8] | Potency [16] | Potency [10] | Potency [12] | Potency [13] | Potency [14] | outcome [15]

COc1ccccc1CCn1c(=O)c(CCc2ccccc2)nc2cncnc21
active: Potency [3] 7.94 µM | Potency [9] 3.16 µM | Potency [17] 3.16 µM
inactive: Potency [1] > 11.4 µM | activity change, negative = inhibition [2] -16% | activity change, negative = inhibition [4] -21.1% | activity, negative = inhibition [5] -8.11% | Potency [6] > 9.22 µM | Potency [7] > 46 µM | Potency [8] | Potency [10] | Potency [12] | Potency [13] | Potency [14] | Potency [18] | outcome [15]

c1nc(NC2CC2)c2cc(-c3ccoc3)ccc2n1
inactive: Potency [1] > 11.4 µM | activity change, negative = inhibition [2] -18% | activity change, negative = inhibition [4] 6.95% | activity, negative = inhibition [5] -16.7% | Potency [6] > 46 µM | Potency [7] > 46 µM | Potency [8] | Potency [10] | Potency [18] | outcome [15]
active: Potency [3] 0.794 µM | Potency [12] 0.794 µM | Potency [13] 0.708 µM | Potency [14] 0.178 µM

Cc1cnc(CNc2nc(-c3ccccc3C(F)(F)F)nc3ccccc23)cn1
inactive: Potency [1] > 11.4 µM | activity change, negative = inhibition [2] -16.3% | activity change, negative = inhibition [4] 12.8% | activity, negative = inhibition [5] -2.08% | Potency [6] > 46 µM | Potency [7] > 46 µM | Potency [8] | Potency [16] | Potency [10] | Potency [12] | Potency [13] | Potency [14] | outcome [15]
active: Potency [3] 12.6 µM

Cc1noc(C)c1-c1nc(Nc2ccc(F)cc2)c2ccccc2n1
inactive: Potency [1] > 11.4 µM | activity change, negative = inhibition [2] -5.88% | activity change, negative = inhibition [4] 11.3% | activity, negative = inhibition [5] 4.28% | Potency [6] > 46 µM | Potency [7] > 46 µM | Potency [8] | Potency [12] | Potency [13] | Potency [14] | Potency [18] | outcome [15]
active: Potency [3] 0.251 µM | Potency [17] 3.16 µM
